From PubChem BioAssay (NCI)
The panel holds about 79,000 compounds, 15% with a hit somewhere; the sample as a whole holds those more often. Activity calls are given as the source filed them. Rule as the data show it: active = growth inhibition above about 70%; inactive = the rest.

Experiments:
[1] = NCI Yeast Anticancer Drug Screen. Data for the wt2 strain (AID 169);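 also: 0% = growth of vehicle-treated yeast cultures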; settings: S. cerevisiae wt2 strain growth inhibition, active compounds read high
Procedure, shortened: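 Inhibition of yeast growth was determined after compound treatment, normalised to controls receiving only vehicle.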

[2] = NCI Yeast Anticancer Drug Screen. Data for the mlh1 rad18 strain (AID 175); settings: S. cerevisiae mlh1 rad18 strain growth inhibition, active compounds read high
Procedure, shortened: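 Vehicle-treated cultures served as the reference for growth inhibition in a yeast strain carrying DNA damage repair alterations exposed to each compound.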

[3] = NCI Yeast Anticancer Drug Screen. Data for the rad52 strain (AID 147);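 also: 0% = growth of vehicle-treated control cultures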; settings: S. cerevisiae rad52 mutant growth inhibition, active compounds read high
Procedure, shortened: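 Vehicle-treated cultures served as the reference for growth inhibition of compound-exposed yeast bearing a DNA repair mutation.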

[4] = NCI Yeast Anticancer Drug Screen. Data for the wt1 strain (AID 149);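 also: 0% = growth of vehicle-treated wt1 cultures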; settings: S. cerevisiae wt1 strain (SPY 50644) growth inhibition, active compounds read high
Procedure, shortened: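 wt1 strain grown with compound or vehicle; inhibition taken from the growth difference.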

[5] = NCI Yeast Anticancer Drug Screen. Data for the rad50EPP+ strain (AID 151);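 also: 0% = growth of vehicle-treated control cultures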; settings: S. cerevisiae rad50 mutant strain, active compounds read high
Procedure, shortened: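 In this screen, rad50EPP+ yeast were exposed to compounds. Growth inhibition was scored against vehicle-treated controls.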

[6] = NCI Yeast Anticancer Drug Screen. Data for the mgt1 strain (AID 153); settings: S. cerevisiae mgt1 mutant growth inhibition, active compounds read high
Procedure, shortened: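 mgt1 strain exposed; growth vs vehicle control recorded as inhibition.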

[7] = NCI Yeast Anticancer Drug Screen. Data for the rad50 strain (AID 155);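 also: 0% = growth of vehicle-only cultures of the same strain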; settings: S. cerevisiae rad50 strain growth inhibition, active compounds read high
Procedure, shortened: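 DNA repair mutant yeast, compound exposure, growth read-out; inhibition is taken relative to vehicle.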

[8] = NCI Yeast Anticancer Drug Screen. Data for the mec2-1 strain (AID 157); settings: S. cerevisiae mec2-1 strain, active compounds read high
Procedure, shortened: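 Vehicle-treated cultures served as reference for growth inhibition of compound-exposed mec2-1 yeast.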

[9] = NCI Yeast Anticancer Drug Screen. Data for the rad14 strain (AID 159);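 also: 0% = growth of vehicle-treated control cultures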; settings: S. cerevisiae rad14 strain growth inhibition, active compounds read high
Procedure, shortened: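 DNA repair-defective yeast, compound-exposed; % growth inhibition derived by comparison with vehicle-treated controls.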

[10] = NCI Yeast Anticancer Drug Screen. Data for the CLN2oe strain (AID 163);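 also: 0% = growth of vehicle-only control cultures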; settings: S. cerevisiae CLN2oe strain, active compounds read high
Procedure, shortened: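 Inhibition relative to vehicle-treated yeast is reported. Cells: strain with genetic alteration in cell-cycle control, grown with compound.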

[11] = NCI Yeast Anticancer Drug Screen. Data for the cln2 rad14 strain (AID 165);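 also: 0% = growth equal to vehicle treated cultures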; settings: S. cerevisiae cln2 rad14 strain, active compounds read high
Procedure, shortened: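 Each compound was tested on cln2 rad14 yeast. Inhibition of growth was calculated against vehicle-exposed controls.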

[12] = NCI Yeast Anticancer Drug Screen. Data for the bub3 strain (AID 167); settings: S. cerevisiae bub3 mutant strain, active compounds read high
Procedure, shortened: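 In this screen, a yeast mutant lacking normal mitotic checkpoint function is challenged with compound. Relative growth versus vehicle gives the inhibition value.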

[13] = NCI Yeast Anticancer Drug Screen. Data for the mlh1 strain (AID 171);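 also: 0% = growth of vehicle-treated control cultures of the same strain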; settings: S. cerevisiae mlh1 strain growth inhibition, active compounds read high
Procedure, shortened: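 Vehicle-normalised growth inhibition of a repair- or checkpoint-altered yeast strain following compound treatment.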

[14] = NCI Yeast Anticancer Drug Screen. Data for the sgs1 strain (AID 173);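 also: 0% = growth of vehicle-only control cultures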; settings: S. cerevisiae sgs1 mutant, active compounds read high
Procedure, shortened: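 Screen format: yeast with repair or checkpoint alterations, compound exposure, growth read relative to vehicle.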

[15] = NCI Yeast Anticancer Drug Screen. Data for the rad18 strain (AID 177); settings: S. cerevisiae rad18 mutant growth inhibition, active compounds read high
Procedure, shortened: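 Test articles were incubated with altered yeast defective in DNA damage repair. Results are given as inhibition of growth versus vehicle.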

[16] = at 5.0 µM (retest, dose inferred, filed as 0.5)
[17] = at 50.0 µM (retest, dose inferred, filed as 5.0)

Measured: growth inhibition

Clc1cc(-c2ccccc2)nc2ccccc12
active: [1]; at 100.0 µM 86% | [2]; [17] 87%
inactive: [1]; at 33.0 µM 47% | [2]; [16] 47% | [2]; at 50.0 µM 31.4%

O=Nc1ccc(Nc2ccccc2)cc1
inactive: [3]; at 1.2 µM -40% | [3]; at 3.7 µM -58% | [3]; at 11.0 µM -71% | [3]; at 33.0 µM -11% | [4]; at 1.2 µM -33% | [4]; at 3.7 µM -26% | [4]; at 11.0 µM -13% | [4]; at 33.0 µM 28% | [5]; at 1.2 µM -14% | [5]; at 3.7 µM -10% | [5]; at 11.0 µM 29% | [6]; at 1.2 µM -50% | [6]; at 3.7 µM -60% | [6]; at 11.0 µM -32% | [6]; at 33.0 µM 63% | [7]; at 1.2 µM -41% | [7]; at 3.7 µM -45% | [7]; [16] 2% | [7]; at 11.0 µM -32% | [7]; at 33.0 µM 39% | [7]; [17] 30% | [8]; at 1.2 µM -33% | [8]; at 3.7 µM -38% | [8]; [16] -10% | [8]; at 11.0 µM -35% | [9]; at 1.2 µM -23% | [9]; at 3.7 µM -28% | [9]; at 11.0 µM -44% | [9]; at 33.0 µM 37% | [10]; at 1.2 µM -44% | [10]; at 3.7 µM -35% | [10]; at 11.0 µM -5% | [11]; [16] 29% | [11]; [17] 68% | [12]; at 1.2 µM -31% | [12]; at 3.7 µM -14% | [12]; [16] 4% | [12]; at 11.0 µM -16% | [1]; at 1.2 µM -52% | [1]; at 3.7 µM -47% | [1]; at 11.0 µM -59% | [1]; at 33.0 µM 54% | [13]; at 1.2 µM -42% | [13]; at 3.7 µM -36% | [13]; at 11.0 µM -26% | [14]; at 1.2 µM -40% | [14]; at 3.7 µM -42% | [14]; at 11.0 µM -28% | [14]; at 33.0 µM 55% | [2]; [16] 26% | [15]; at 1.2 µM -33% | [15]; at 3.7 µM -24% | [15]; at 11.0 µM 9%
active: [3]; at 100.0 µM 96% | [4]; at 100.0 µM 97% | [5]; at 33.0 µM 97% | [5]; at 100.0 µM 96% | [6]; at 100.0 µM 97% | [7]; at 50.0 µM 88.8% | [7]; at 100.0 µM 95% | [8]; at 33.0 µM 84% | [8]; [17] 95% | [8]; at 50.0 µM 91% | [8]; at 100.0 µM 97% | [9]; at 100.0 µM 96% | [10]; at 33.0 µM 97% | [10]; at 100.0 µM 96% | [11]; at 50.0 µM 86.3% | [12]; at 33.0 µM 97% | [12]; [17] 91% | [12]; at 50.0 µM 90.5% | [12]; at 100.0 µM 97% | [1]; at 100.0 µM 97% | [13]; at 33.0 µM 83% | [13]; at 100.0 µM 96% | [14]; at 100.0 µM 97% | [2]; [17] 93% | [2]; at 50.0 µM 89.5% | [15]; at 33.0 µM 77% | [15]; at 100.0 µM 96%

O=c1[nH]c2ccccc2c2nc3ccccc3n12
active: [3]; at 33.0 µM 72% | [3]; at 100.0 µM 70% | [5]; at 33.0 µM 90% | [5]; at 100.0 µM 92% | [7]; at 11.0 µM 77% | [7]; at 33.0 µM 78% | [7]; [17] 94% | [7]; at 100.0 µM 88% | [8]; [17] 97% | [12]; [17] 74% | [2]; [17] 86%
inactive: [3]; at 1.2 µM -43% | [3]; at 3.7 µM -34% | [3]; at 11.0 µM 8% | [4]; at 1.2 µM -39% | [4]; at 3.7 µM -44% | [4]; at 11.0 µM -8% | [4]; at 33.0 µM 3% | [4]; at 100.0 µM -17% | [5]; at 1.2 µM 10% | [5]; at 3.7 µM 16% | [5]; at 11.0 µM 48% | [6]; at 1.2 µM -34% | [6]; at 3.7 µM -14% | [6]; at 11.0 µM 26% | [6]; at 33.0 µM 40% | [6]; at 100.0 µM 8% | [7]; at 1.2 µM -17% | [7]; at 3.7 µM -6% | [7]; [16] 51% | [7]; at 50.0 µM 15.6% | [8]; at 1.2 µM -48% | [8]; at 3.7 µM -50% | [8]; [16] 62% | [8]; at 11.0 µM -41% | [8]; at 33.0 µM -42% | [8]; at 50.0 µM 12.7% | [8]; at 100.0 µM 12% | [9]; at 1.2 µM -39% | [9]; at 3.7 µM -43% | [9]; at 11.0 µM -50% | [9]; at 33.0 µM 7% | [9]; at 100.0 µM -8% | [10]; at 1.2 µM 12% | [10]; at 3.7 µM -2% | [10]; at 11.0 µM 15% | [10]; at 33.0 µM 40% | [10]; at 100.0 µM 26% | [11]; [16] 33% | [11]; [17] 59% | [12]; at 1.2 µM -11% | [12]; at 3.7 µM 5% | [12]; [16] 45% | [12]; at 11.0 µM 11% | [12]; at 33.0 µM 60% | [12]; at 100.0 µM 42% | [1]; at 1.2 µM -53% | [1]; at 3.7 µM -47% | [1]; at 11.0 µM -47% | [1]; at 33.0 µM -15% | [1]; at 100.0 µM 26% | [13]; at 1.2 µM -40% | [13]; at 3.7 µM -22% | [13]; at 11.0 µM -14% | [13]; at 33.0 µM 38% | [13]; at 100.0 µM 37% | [14]; at 1.2 µM -43% | [14]; at 3.7 µM -58% | [14]; at 11.0 µM -64% | [14]; at 33.0 µM 23% | [14]; at 100.0 µM -14% | [2]; [16] 49% | [2]; at 50.0 µM 47.1% | [15]; at 1.2 µM -29% | [15]; at 3.7 µM -22% | [15]; at 11.0 µM -20% | [15]; at 33.0 µM 27% | [15]; at 100.0 µM 9%
